# Data: PubChem BioAssay (NCATS)
# Values joined by “and” are separate entries in the source; they are usually repeats but may differ in a detail not shown here. Equal values may be shown once. Records with an inconclusive call do not appear. Some structures have more than one record in an assay (separate samples or runs), and their calls can disagree. Active and inactive are the calls of the source. Unless noted, calls follow the shape of the dose curve; as a rule, active = well fitted curve in the direction sought with a large enough effect; inconclusive = small, poorly fitted or top-dose-only effect, or another doubt; inactive = no such curve, though single readings can be large; an effect the other way counts as inactive or inconclusive.
# Experiments:
# [1] = Primary qHTS for inhibitors of nuclear receptor binding SET domain protein 2 (NSD2) in an isogenic RCH-ACV NSD2 p.E1099K mutant (9B) (AID 1645876); settings: RCH-ACV NSD2 E1099K (9B) viability, CellTiter-Glo, 72 h; series mostly up to 44.9 µM; also: nearly all actives have a fitted effect of over 70% in size; also: potency is read from the fitted curve at half-maximal effect
# [2] = Primary qHTS for inhibitors of nuclear receptor binding SET domain protein 2 (NSD2) in an RCH-ACV wild type WT cells (2C) (AID 1645877); settings: RCH-ACV (leukaemia line) NSD2 WT (2C) viability, CellTiter-Glo, 72 h; series mostly up to 44.9 µM; also: nearly all actives have a fitted effect of over 70% in size; also: potency is read from the fitted curve at half-maximal effect
# [3] = molecular target: Rap guanine nucleotide exchange factor 3 (Homo sapiens) (UniProt O95398); experiment: Confirmatory qHTS for antagonist of cAMP-regulated guanine nucleotide exchange factor 3 (EPAC1) (AID 1645880); settings: EPAC1 Rap1B-BODIPY-GDP exchange, fluorescence; series mostly up to 115 µM; also: nearly all actives have a fitted effect of over 55% in size; also: potency is read from the fitted curve at half-maximal effect
# Sequence of Rap guanine nucleotide exchange factor 3 (Homo sapiens) (O95398 whole entry, looked up): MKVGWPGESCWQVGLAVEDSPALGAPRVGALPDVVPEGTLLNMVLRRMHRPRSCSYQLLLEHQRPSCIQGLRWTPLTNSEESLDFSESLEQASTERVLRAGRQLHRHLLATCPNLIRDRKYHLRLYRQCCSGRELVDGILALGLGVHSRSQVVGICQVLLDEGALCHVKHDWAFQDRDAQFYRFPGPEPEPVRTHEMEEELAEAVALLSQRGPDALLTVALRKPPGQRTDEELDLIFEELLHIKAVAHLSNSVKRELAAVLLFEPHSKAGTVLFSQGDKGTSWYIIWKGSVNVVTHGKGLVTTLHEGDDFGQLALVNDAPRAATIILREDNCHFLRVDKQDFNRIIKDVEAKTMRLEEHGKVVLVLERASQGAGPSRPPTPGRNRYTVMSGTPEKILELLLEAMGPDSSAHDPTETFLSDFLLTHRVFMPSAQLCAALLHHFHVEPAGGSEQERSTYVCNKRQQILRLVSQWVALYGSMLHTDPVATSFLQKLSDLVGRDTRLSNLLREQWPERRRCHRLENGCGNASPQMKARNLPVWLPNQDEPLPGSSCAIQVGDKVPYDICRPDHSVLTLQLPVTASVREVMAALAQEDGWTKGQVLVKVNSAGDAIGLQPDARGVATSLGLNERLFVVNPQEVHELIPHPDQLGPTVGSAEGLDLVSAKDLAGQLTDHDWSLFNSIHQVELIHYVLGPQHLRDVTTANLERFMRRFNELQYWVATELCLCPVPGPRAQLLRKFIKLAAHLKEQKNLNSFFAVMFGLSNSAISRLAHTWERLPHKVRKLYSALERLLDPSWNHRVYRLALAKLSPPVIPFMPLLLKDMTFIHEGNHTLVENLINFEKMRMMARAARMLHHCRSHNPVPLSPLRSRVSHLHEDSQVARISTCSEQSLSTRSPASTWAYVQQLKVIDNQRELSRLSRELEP
# Summary of the method: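 Nucleotide exchange uses 100 nM EPAC1, 250 nM RAP1B-BODIPY-GDP and 50 uM GDP, with compounds in a concentration-titration series. After 5 min at room temperature, fluorescence (480 nm ex/540 nm em) is read every 5 min for 30 min. Data are normalized to control ATA and DMSO.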
# [4] = molecular target: Rap guanine nucleotide exchange factor 3 (Homo sapiens) (UniProt O95398); experiment: Confirmatory qHTS for agonist of cAMP-regulated guanine nucleotide exchange factor 3 (EPAC1) (AID 1645881); settings: EPAC1 Rap1B BODIPY-GDP exchange fluorescence, 100% = cAMP control response; series mostly up to 154 µM;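 also: EPAC1 catalysed release of BODIPY-GDP from Rap1B seen as fluorescence loss; nearly all actives have a fitted effect of over 75% in size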
# [5] = molecular target: Rap guanine nucleotide exchange factor 4 (Homo sapiens) (UniProt Q8WZA2); experiment: Confirmatory qHTS for agonist of cAMP-regulated guanine nucleotide exchange factor 4 (EPAC2) (AID 1645884); settings: EPAC2 GEF activity, Rap1B-BODIPY-GDP fluorescence; series mostly up to 154 µM;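 also: nucleotide exchange releases bodipy-GDP from Rap1 and this lowers its fluorescence; nearly all actives have a fitted effect of over 65% in size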; also: potency is read from the fitted curve at half-maximal effect; as to activation: % is scaled to controls: 0 for no effect and ±100 for the full control effect
# Sequence of Rap guanine nucleotide exchange factor 4 (Homo sapiens) (Q8WZA2 whole entry, looked up): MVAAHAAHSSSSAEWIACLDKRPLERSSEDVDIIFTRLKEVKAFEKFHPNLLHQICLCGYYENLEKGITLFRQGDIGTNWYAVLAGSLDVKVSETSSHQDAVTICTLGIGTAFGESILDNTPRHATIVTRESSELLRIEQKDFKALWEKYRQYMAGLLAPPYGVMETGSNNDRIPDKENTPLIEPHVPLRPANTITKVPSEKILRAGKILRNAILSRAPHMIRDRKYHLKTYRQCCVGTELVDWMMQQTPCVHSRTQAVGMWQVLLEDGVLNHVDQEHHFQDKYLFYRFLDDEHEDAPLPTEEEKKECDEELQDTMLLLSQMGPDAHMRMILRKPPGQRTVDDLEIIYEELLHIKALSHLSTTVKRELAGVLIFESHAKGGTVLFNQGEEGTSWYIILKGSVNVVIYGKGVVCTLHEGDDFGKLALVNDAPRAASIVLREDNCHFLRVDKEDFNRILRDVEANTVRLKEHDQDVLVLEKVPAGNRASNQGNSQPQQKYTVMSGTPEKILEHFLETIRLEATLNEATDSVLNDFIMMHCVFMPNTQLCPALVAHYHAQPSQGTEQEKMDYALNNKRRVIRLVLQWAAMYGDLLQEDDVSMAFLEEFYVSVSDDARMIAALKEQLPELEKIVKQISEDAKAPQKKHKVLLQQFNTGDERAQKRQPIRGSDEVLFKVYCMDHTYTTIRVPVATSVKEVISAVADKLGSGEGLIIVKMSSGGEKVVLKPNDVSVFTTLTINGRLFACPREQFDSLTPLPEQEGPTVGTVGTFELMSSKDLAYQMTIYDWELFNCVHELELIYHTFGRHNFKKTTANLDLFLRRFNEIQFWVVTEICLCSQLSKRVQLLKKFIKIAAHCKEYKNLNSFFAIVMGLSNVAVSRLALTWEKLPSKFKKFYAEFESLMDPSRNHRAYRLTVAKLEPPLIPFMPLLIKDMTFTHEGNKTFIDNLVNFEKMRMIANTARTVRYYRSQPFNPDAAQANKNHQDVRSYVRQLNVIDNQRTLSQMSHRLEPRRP
# [6] = molecular target: Rap guanine nucleotide exchange factor 4 (Homo sapiens) (UniProt Q8WZA2); experiment: Confirmatory qHTS for antagonist of cAMP-regulated guanine nucleotide exchange factor 4 (EPAC2) (AID 1645885); settings: EPAC2 Rap1B-BODIPY-GDP exchange fluorescence, biochemical; series mostly up to 114 µM; also: nearly all actives have a fitted effect of over 25% in size; also: potency is read from the fitted curve at half-maximal effect; as to activity change, negative = inhibition: % is scaled to controls: 0 for no effect and ±100 for the full control effect
# [7] = molecular target: Catechol O-methyltransferase (Homo sapiens) (UniProt P21964); experiment: Confirmatory Screen for Target Class Profiling of Small Molecule Inhibitors of Methyltransferases (AID 1745852; calls by dose curve; as to activity change, negative = inhibition: % is scaled to controls: 0 for no effect and ±100 for the full control effect); settings: MTase-Glo luminescence, SAH detection, recombinant enzyme; measured here: COMT max response; stronger effect = lower value
# Sequence of Catechol O-methyltransferase (Homo sapiens) (P21964 whole entry, looked up): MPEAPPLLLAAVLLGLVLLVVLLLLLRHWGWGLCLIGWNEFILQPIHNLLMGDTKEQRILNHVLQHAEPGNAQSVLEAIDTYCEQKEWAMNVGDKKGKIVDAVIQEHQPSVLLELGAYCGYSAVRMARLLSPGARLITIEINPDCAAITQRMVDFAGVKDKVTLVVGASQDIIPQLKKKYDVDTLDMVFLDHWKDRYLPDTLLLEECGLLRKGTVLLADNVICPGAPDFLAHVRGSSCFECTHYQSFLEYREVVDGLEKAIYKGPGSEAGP
# [8] = molecular target: Guanidinoacetate N-methyltransferase (Homo sapiens) (UniProt Q14353); experiment: as above; settings: MTase-Glo luminescence, SAH detection, recombinant enzyme; at 57.3 µM (top of the series)
# [9] = molecular target: Rap guanine nucleotide exchange factor 3 (Homo sapiens) (UniProt O95398); experiment: Counterscreen qHTS for antagonist of cAMP-regulated guanine nucleotide exchange factor 3 (EPAC1) (AID 1645888); settings: Rap1B-BODIPY-GDP nucleotide exchange, fluorescence; series mostly up to 154 µM;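 also: fluorescence loss as bound BODIPY-GDP is released from Rap1B; % of control where 0% means no effect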
# Summary of the method: (§1)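 Measured: fluorescence of BODIPY-GDP bound to Rap1B, which falls as exchange proceeds. Conditions include 50 uM competing GDP, 5 and 30 min reads, and a later cAMP challenge for antagonist detection.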
# [10] = molecular target: Rap guanine nucleotide exchange factor 3 (Homo sapiens) (UniProt O95398); experiment: Counterscreen qHTS for agonist of cAMP-regulated guanine nucleotide exchange factor 3 (EPAC1) (AID 1645889); settings: EPAC1 Rap1B-BODIPY-GDP exchange, fluorescence; series mostly up to 154 µM; also: % of control where 0% means no effect; nearly all actives have a fitted effect of over 40% in size
# Summary of the method: as §1
smiles,measurement,setting,value
COc1cc2c(cc1O)CC[C@@H]1[C@@H]2CC[C@]2(C)[C@@H](O)CC[C@@H]12,Potency,[1],0.742 µM (active)
same,Potency,[2],0.59 µM (active)
same,Potency,[3],inactive
same,outcome,[4],inactive
same,Potency,[5],inactive
same,Potency,[6],inactive
NC(=NCCCCCCN=C(N)/N=C(\N)Nc1ccc(Cl)cc1)/N=C(\N)Nc1ccc(Cl)cc1,Potency,[1],2.99 µM (active) and 3.65 µM (active)
same,Potency,[2],5.96 µM (active) and 3.65 µM (active)
same,activity,[7],-5.42%
same,"activity change, negative = inhibition",[8],0.888%
CN1CCCC(CC2c3ccccc3Sc3ccccc32)C1 (configuration not stated),Potency,[2],18.8 µM (active)
O=C(CCCN1CCC(O)(c2ccc(Br)cc2)CC1)c1ccc(F)cc1,Potency,[2],18.8 µM (active)
CC1(C)O[C@@H]2C[C@H]3[C@@H]4C[C@H](F)C5=CC(=O)CC[C@]5(C)[C@H]4[C@@H](O)C[C@]3(C)[C@]2(C(=O)CO)O1,Potency,[2],0.0094 µM (active)
C/C=C(/C(=C/C)c1ccc(O)cc1)c1ccc(O)cc1,Potency,[1],14.8 µM (active)
same,Potency,[2],10.5 µM (active)
same,Potency,[3],inactive
same,outcome,[4],inactive
same,Potency,[5],inactive
same,Potency,[6],22.1 µM (active)
same,"activity change, negative = inhibition",[6],-2.47% [at 12.7 µM] (inactive)
same,"activity change, negative = inhibition",[9],-9.27% [at 30.8 µM] (inactive)
CC(=O)OCC(=O)[C@@]1(O)CC[C@H]2[C@@H]3CCC4=CC(=O)C=C[C@]4(C)[C@H]3[C@@H](O)C[C@@]21C,Potency,[2],18.8 nM (active) and 183 nM (active)
CC(=O)OCC(=O)[C@@]12N=C(C)O[C@@H]1C[C@H]1[C@@H]3CCC4=CC(=O)C=C[C@]4(C)[C@H]3[C@@H](O)C[C@@]12C,Potency,[2],150 nM (active) and 417 nM (active)
CCCCCCc1ccc(O)cc1O,Potency,[1],13.3 µM (active)
same,outcome,[4],inactive
same,Potency,[5],inactive
same,Potency,[6],39.3 µM (active)
CC(Cc1cccc(C(F)(F)F)c1)NCCOC(=O)c1ccccc1 (configuration not stated),outcome,[4],inactive
same,Potency,[5],inactive
same,Potency,[6],49.4 µM (active)
O=C(OCCOCCO)c1ccccc1Nc1cccc(C(F)(F)F)c1,Potency,[2],16.8 µM (active)
CC(=O)OCC(=O)[C@@]1(OC(C)=O)[C@@H](C)C[C@H]2[C@@H]3C[C@H](F)C4=CC(=O)C=C[C@]4(C)[C@@]3(F)[C@@H](O)C[C@@]21C,Potency,[2],0.0188 µM (active)
c1ccc(-c2ccc(C(c3ccccc3)n3ccnc3)cc2)cc1 (configuration not stated),Potency,[1],21.1 µM (active)
same,Potency,[2],13.3 µM (active)
same,Potency,[3],inactive
same,outcome,[4],inactive
same,Potency,[5],inactive
same,Potency,[6],13.9 µM (active) and inactive
same,outcome,[9],inactive
same,Potency,[10],inactive
C[C@H]1C[C@H]2[C@@H]3CCC4=CC(=O)C=C[C@]4(C)[C@@]3(Cl)[C@@H](O)C[C@]2(C)[C@@]1(O)C(=O)CO,Potency,[2],0.0047 µM (active)
CC[C@H](C)C(=O)O[C@H]1CCC=C2C=C[C@H](C)[C@H](CC[C@@H]3C[C@@H](O)CC(=O)O3)[C@H]21,Potency,[1],14.8 µM (active)
same,Potency,[2],14.8 µM (active)
same,activity,[7],-80.2%
same,"activity change, negative = inhibition",[8],-3.09%
COc1cc2c(cc1OC)C(=O)C(CC1CCN(Cc3ccccc3)CC1)C2 (configuration not stated),Potency,[2],21.1 µM (active)
CC(C)C[C@H]1C(=O)N2CCC[C@H]2[C@]2(O)O[C@](NC(=O)[C@@H]3C=C4c5cccc6[nH]c(Br)c(c56)C[C@H]4N(C)C3)(C(C)C)C(=O)N12,Potency,[3],inactive
same,outcome,[4],inactive
same,Potency,[5],inactive
same,Potency,[6],inactive
same,activity,[7],7.86%
same,"activity change, negative = inhibition",[8],3.94%
Cc1cc(N)c2cc(NC(=O)Nc3ccc4nc(C)cc(N)c4c3)ccc2n1,Potency,[3],25 µM (active)
same,Potency,[5],25.1 µM (active)
same,Potency,[6],35 µM (active)
CCCCC(=O)O[C@]1(C(=O)CO)CC[C@H]2[C@@H]3CCC4=CC(=O)CC[C@]4(C)[C@H]3[C@@H](O)C[C@@]21C,Potency,[2],0.106 µM (active)
O=C(Nc1ccc(Oc2ccc(Cl)cc2)c(Cl)c1)c1cc(I)cc(I)c1O,Potency,[1],inactive
same,Potency,[2],inactive
same,Potency,[3],30.1 µM (active)
same,outcome,[4],inactive
same,Potency,[5],inactive
same,outcome,[9],inactive
Oc1c(I)cc(Cl)c2cccnc12,Potency,[2],8.41 µM (active)
Oc1ccc(Cl)cc1Sc1cc(Cl)ccc1O,Potency,[1],18.8 µM (active)
same,outcome,[4],inactive
same,Potency,[5],inactive
same,Potency,[6],31.2 µM (active)
same,"activity change, negative = inhibition",[6],-4.98% [at 12.7 µM] (inactive)
same,activation,[10],18.9% [at 30.8 µM] (inactive)
CN1CCN(CCCN2c3ccccc3Sc3ccc(S(=O)(=O)N(C)C)cc32)CC1,Potency,[2],21.1 µM (active)
COc1ccc(CN2CCN(C(c3ccc(F)cc3)c3ccc(F)cc3)CC2)c(OC)c1OC,Potency,[2],16.3 µM (active)
CCCC(=O)O[C@]1(C(=O)CO)CC[C@H]2[C@@H]3CCC4=CC(=O)CC[C@]4(C)[C@H]3[C@@H](O)C[C@@]21C,Potency,[2],0.0299 µM (active)
